# High-throughput results deposited in PubChem BioAssay by several laboratories.
# In the library only some 3.5% were active in any assay of this set; here they are far more common.
# eIF4E-4G inh = blocks eIF4E binding to eIF4G; 220,000 compounds, 0.37% hits; TR-FRET eIF4E-eIF4GI(517-606) binding, 2 h; AID 782; P63073+Q04637; inhibition, % at 21.7 µM;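 active means inhibition above about 30%, limit read from the data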;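 further: 0% = full FRET control wells and 100% = background wells lacking eIF4GI fragment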
# Mcl1 Bid PPI = disrupts binding of human Mcl-1 to Bid peptide | 220,000 compounds, 0.97% hits | AID 1021 | inhibition, % at 21.7 µM | TR-FRET Mcl-1/Bid-Dy647 peptide binding, 1536-well;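 active means compounds that cut the binding signal by more than half at the single screening dose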;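 further: His-tagged Mcl-1 with europium anti-His antibody binding Bid BH3 peptide; 0% = Mcl-1 plus peptide wells and 100% = peptide-only wells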
# Hck Nef HTS = human Hck-Nef kinase inhibition | Recombinant Hck-YEEI plus Nef, Z-Lyte FRET kinase assay | inhibition, % at 20 µM | 220,000 compounds, 0.68% hits;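 active means Hck-Nef kinase inhibition above about 50%, limit read from the data; inactive means inhibition below that limit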;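 further: 0% = DMSO with Hck plus Nef and 100% = Hck alone without Nef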
# Target sequence (P08631 whole entry, looked up): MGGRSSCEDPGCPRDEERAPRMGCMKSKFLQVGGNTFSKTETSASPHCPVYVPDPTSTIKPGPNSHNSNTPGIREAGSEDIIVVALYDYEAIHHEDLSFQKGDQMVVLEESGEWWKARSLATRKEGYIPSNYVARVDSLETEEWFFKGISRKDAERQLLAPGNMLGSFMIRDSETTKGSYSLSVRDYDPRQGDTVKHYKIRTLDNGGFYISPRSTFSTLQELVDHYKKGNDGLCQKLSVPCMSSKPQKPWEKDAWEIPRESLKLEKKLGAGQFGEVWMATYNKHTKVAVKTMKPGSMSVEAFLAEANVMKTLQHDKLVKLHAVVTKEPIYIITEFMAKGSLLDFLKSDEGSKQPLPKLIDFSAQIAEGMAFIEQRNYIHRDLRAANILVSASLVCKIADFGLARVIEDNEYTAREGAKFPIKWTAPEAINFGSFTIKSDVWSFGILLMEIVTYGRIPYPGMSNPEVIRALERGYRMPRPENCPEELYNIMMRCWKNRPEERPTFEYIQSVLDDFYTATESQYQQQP
# Mcl-1 Bim block = disrupts Bim peptide binding to human Mcl-1; Bead-based flow cytometry, Bim peptide-Mcl-1 binding; 190,000 compounds, 0.1% hits; inhibition, % at 10 µM; in the data active means inhibition above about 40%;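 further: 0% = no compound tracer wells and 100% = peptide blocker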
# 14-3-3 Bad PPI = disrupts binding of bovine 14-3-3 zeta to phospho-Bad peptide; inhibition, % at 21.7 µM; 220,000 compounds, 0.71% hits; TR-FRET 14-3-3zeta/Dy647-pBad peptide displacement, 1 h;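 active means inhibition above about 70%, limit read from the data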;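 further: 0% = full 14-3-3 plus peptide FRET controls and 100% = background without 14-3-3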
# Mcl1 Noxa PPI = disrupts binding of human Mcl-1 to Noxa peptide; Q07820; TR-FRET Mcl-1/Noxa peptide binding, 2 h; inhibition, % at 21.7 µM; 220,000 compounds, 1.5% hits; AID 1022;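 active means compounds that cut the protein-peptide binding signal by more than 50% relative to plate controls in a single-dose test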;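 further: His-tagged Mcl-1 with rhodamine Noxa BH3 peptide and terbium anti-His antibody; 0% = Mcl-1 plus Noxa peptide wells and 100% = peptide-only wells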
# * hit, by the source's call; / = no result given; ! = not confirmed by another sample; [ ] = another dose, or the depositor's remark.
SMILES,eIF4E-4G inh,Mcl1 Bid PPI,Hck Nef HTS,Mcl-1 Bim block,14-3-3 Bad PPI,Mcl1 Noxa PPI
CCOC(=O)c1c(C)oc2c1c(C=NCCC(=O)O)c(O)c1ccccc12,-1.1,-28.7,4.8,-1.0,-13.2,20.2
O=C(CNCC1CCCCC1)Nc1ccccc1N1CCCCC1,-3.4,26.9,1.1,-1.0,80.4*,29.4
Clc1ccc(Cl)c2sc(N3CCCC3)nc12,3.6,-14.8,6.0,3.0,-0.4,3.8
CCOC(=O)C1(CCOC)CCN(Cc2nc(C(C)C)cs2)CC1,-2.6,-6.5,19.8,-2.0,-3.6,6.7
O=C(Nc1ccc(Nc2ccncc2)cc1)c1ccc([N+](=O)[O-])cc1,2.9,-5.7,24.0,/,-7.9,7.1
Nc1nnc(SCC(=O)c2ccc3c(c2)NC(=O)CO3)s1,-2.5,-62.5,9.6,0.0,-6.7,13.6
Cc1cc(Nc2nn(C)c(N)c2C#N)ccc1F,-1.5,-22.8,15.5,-2.0,-1.7,18.7
CCCCCCc1cc2cc(S(=O)(=O)c3ccc(F)c(Cl)c3)c(=O)oc2cc1O,-4.5,17.6,55.3*,4.0,11.8,13.5
COc1ccc(NS(=O)(=O)c2ccc(O)c(NC(=O)c3cc4c(C)nn(-c5ccc(F)cc5)c4s3)c2)cc1,16.4,6.6,27.9,2.0,3.1,65.3*
COc1cc(C(=O)NCCOc2ccc(F)cc2)c(Br)c(OC)c1OC,3.9,-24.5,-8.1,-1.0,-4.1,6.0
CCCOc1ccc(N2C(=O)CC(N3CCN(S(=O)(=O)c4ccccc4)CC3)C2=O)cc1 (stereo unspecified),2.9,-6.7,-1.7,5.0,-5.6,-20.2
CC(C)(C)CC(C)(C)NC(=S)NC1CCN(Cc2ccccc2)CC1,-1.4,91.6*,2.8,-3.0,-5.7,-2.6
COc1cc2c(C)nc3c(c(C)nn3-c3ccccc3)c2cc1OC,-0.2,-7.4,19.8,0.0,-1.3,0.1
COc1ccc(-c2nc(SC(CC(=O)NCCN3CCOCC3)c3cccs3)n[nH]2)cc1 (stereo unspecified),-7.9,-28.2,-1.8,0.0,-11.0,0.2
Cc1cc(C(=O)NP(=O)(N2CC(C)OC(C)C2)N2CC(C)OC(C)C2)c(C)n1C1CC1 (stereo unspecified),-1.0,-33.3,20.3,0.0,-10.8,16.9
CN(C)NC(=S)NC1(C)CCS(=O)(=O)C1 (stereo unspecified),-2.0,-133.8,20.5,/,6.8,3.8
CCC1(c2ccc(Cl)cc2)NC(=S)N(c2ccc(C)c(C)c2)N1 (stereo unspecified),-5.8,-150.0,-26.1,/,-5.2,25.7
CC(NS(=O)(=O)c1cccc(S(=O)(=O)c2ccccc2)c1)C(=O)O (stereo unspecified),-2.0,-15.4,2.6,-8.0,2.4,-1.8
O=c1c2ccccc2nc(SCc2ccccc2)n1CC1CCCO1 (stereo unspecified),-7.6,-6.3,21.1,/,6.7,-7.7
O=C1CC(N2CCN(S(=O)(=O)c3ccccc3)CC2)C(=O)N1c1ccccc1 (stereo unspecified),-2.5,-8.2,8.9,/,3.3,92.1*
Nc1csnc1C(=O)O,10.1,-21.8,0.9,-1.0,77.8*,20.4
CC[n+]1c(/C=C/c2c[nH]c3ccccc23)ccc2cc(C)ccc21,32.0*,-43.6,6.2,14.0,-19.4,-178.6
COc1cc(/C=C2\SC(=S)N(N(C)c3ccccc3)C2=O)ccc1O,7.3,-6.8,1.8,/,-4.6,19.8
CC1CCc2c(sc3ncnc(NCCN4CCOCC4)c23)C1 (stereo unspecified),50.5*,-42.0,29.2,/,-1.5,27.0
CC(C)(C)NCC(O)COc1ccccc1C(C)(C)C (stereo unspecified),4.2,-32.6,1.5,-1.0,-13.0,54.2*
SMILES,eIF4E-4G inh,Mcl1 Bid PPI,Hck Nef HTS,Mcl-1 Bim block,14-3-3 Bad PPI,Mcl1 Noxa PPI
O=C(/C(C=Nc1cc2c(oc1=O)CCCC2=O)=C(\O)c1ccccc1)c1ccccc1,1.6,-22.0,9.8,5.0,-13.7,5.3
CCC1(c2ccccc2)NC(=S)N(c2ccc(C)c(C)c2)N1 (stereo unspecified),51.8*,-31.8,-0.8,-5.0,-2.3,22.6
Cc1c(C(=O)N2CCOCC2)cc(C(C)(C)C)n1-c1ccccc1,1.0,-39.2,2.0,/,-3.5,-5.7
CC(=O)Nc1sc(-c2ccc(Cl)cc2)nc1-c1ccccc1,1.0,-4.6,13.1,/,2.5,-8.6
Cc1nc2c(c(N3CCOCC3)n1)OCC(=O)N2,2.3,-19.5,-2.8,0.0,73.7*,-6.7
COc1ccc(/C=N/Nc2ncc(-c3ccccc3)cn2)c(OC)c1,11.0,40.2,12.8,-2.0,16.3,51.8*
O=C(Nc1ccc2c(c1)OCO2)NC1(C(F)(F)F)Oc2ccccc2O1,2.0,-40.5,-25.4,1.0,-14.1,18.7
CC(=O)Oc1ccc(Cl)cc1/C=C/c1ccc2ccccc2n1,-7.4,97.4*,-0.4,-7.0,0.4,21.8
O=C1N/C(=C\c2ccc(O)cc2)C(O)=C1C=NCc1ccccc1,-2.2,-4.3,69.3*,-4.0,-5.7,32.8
